D1 potentiator – human D1 dopamine receptor positive modulation. HEK293 TREx D1 cells, calcium flux, dopamine EC20 potentiation. potentiation, % at 10 µM. 360,000 compounds, 0.036% hits. AID 504651; in the data active = potentiation above about 30%; note: 0% is about no effect
Target sequence (P21728 whole entry, looked up): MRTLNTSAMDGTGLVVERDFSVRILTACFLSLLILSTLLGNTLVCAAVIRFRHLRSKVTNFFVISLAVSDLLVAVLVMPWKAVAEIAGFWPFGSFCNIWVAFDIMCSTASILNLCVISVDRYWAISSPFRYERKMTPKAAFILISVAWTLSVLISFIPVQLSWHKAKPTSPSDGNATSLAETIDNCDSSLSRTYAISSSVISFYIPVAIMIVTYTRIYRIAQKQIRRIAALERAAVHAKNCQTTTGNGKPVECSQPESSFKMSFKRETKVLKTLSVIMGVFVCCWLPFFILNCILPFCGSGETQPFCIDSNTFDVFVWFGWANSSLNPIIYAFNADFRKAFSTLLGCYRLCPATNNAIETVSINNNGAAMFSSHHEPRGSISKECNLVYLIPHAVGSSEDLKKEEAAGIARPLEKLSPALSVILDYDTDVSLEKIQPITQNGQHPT
TRHR PAM – TRH receptor (human) allosteric enhancement | AID 493056 | TRHR cells, fluo-8 calcium fluorescence, EC20 TRH enhancement | enhancement, % at 2 µM | 360,000 compounds, 0.66% hits | P34981; in the data active = enhancement above about 30%; note: 0% is about no effect
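TRHR-expressing cells loaded with fluo-8 calcium dye were read kinetically (ex 480/em 530) during compound addition, then stimulated with an EC20 of TRH (10 nM final). Enhancement of the Gq-mediated intracellular calcium response was scored.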
TRHR agonist – TRH receptor (human) agonism. 360,000 compounds, 0.18% hits. P34981. TRHR cells, calcium flux fluo-8, FDSS agonist mode. activation, % at 2 µM. AID 493084; note: 0% is about no effect
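TRHR-expressing cells loaded with fluo-8 calcium dye; 23 nL library compound pin-transferred, kinetic FDSS fluorescence (Ex 480/Em 530) recorded about 180 s for agonist-induced calcium release, before a 10 nM TRH EC20 addition for potentiator mode.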
D1 ag – human D1 receptor agonism; P21728; HEK293 T-REx D1 cells, calcium flux, agonist mode; activation, % at 2 µM; 360,000 compounds, 1% hits; note: 0% is about no effect
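Tetracycline-induced HEK293 TREx D1 cells, force-coupled to calcium signalling, were dye-loaded with a no-wash calcium kit. Compound was pin-added after a 10 s baseline. Fluorescence was read kinetically at 1 cycle/s for 180 s, with calcium rises flagged as agonism.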
D1 antagonist – human D1 dopamine receptor antagonism; activity change, negative = inhibition, % at 10 µM; P21728; 360,000 compounds, 3.2% hits; HEK293 TREx D1 cells, calcium flux, dopamine EC80; stronger effect = lower value; in the data active = activity change below about -30%; note: % is set by controls: 0 for no effect and ±100 for the full control effect
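Kinetic fluorescence of a calcium dye serves as the read-out. D1-expressing Hek293 Trex cells, induced overnight at 30 C, are exposed to compound for 180 s before an EC80 dopamine addition, then read 180 s further.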
Epigenetic derep – derepresses silenced GFP reporter in murine cells; murine LDR cells, GFP reporter derepression, 30 h; Potency, µM (top dose mostly 53.9 µM), without a hit: top-dose GFP activation, usual class: activators; 280,000 compounds, 0.2% hits; active = well fitted activation curve with a large enough effect; note: potency is the fitted concentration of half-maximal effect; % of control where 0% means no effect; nearly all actives have a fitted effect of over 60% in size
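Murine LDR cells carrying a silenced, genomically integrated CMV-driven GFP reporter were exposed to compound for 30 hours at 37 C. After PBS washes, GFP-positive cells (20–120 um objects) were counted by laser-scanning microplate cytometry.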
An asterisk follows results filed as active; . = no result given; ! = not active in a repeat; [ ] = another dose, or the depositor's remark. The list is not random: actives were taken first. Their share in the collection is about 4.6%. Cut-off read from the data, not from the text of the source, unless noted: active = activation above about 30%; inactive = the rest.

SMILES	D1 potentiator	TRHR PAM	TRHR agonist	D1 ag	D1 antagonist	Epigenetic derep
CCc1ccccc1NS(=O)(=O)c1ccc2c(c1)C(C)(C)C(=O)N2C	-5.3	1.8	-0.2	3.1	-2.9	.
O=S(=O)(c1cccc(Cl)c1)c1nnn2c1nc(NC1CCCC1)c1sccc12	-7.7	8.4	0.1	6.0	-72.2*	8.4%
C=CCNc1ncnc2c1cnn2-c1ccc(C)cc1C	4.3	11.4	-1.1	-0.5	17.2	0.0%
Cc1c(NC(=O)c2cc(-c3ccc(Cl)cc3)on2)c(=O)n(-c2ccccc2)n1C	-10.0	30.4*!	-0.8	2.0	-7.9	-0.9%
O=C(NCCCN1CCOCC1)c1cc(-c2cccs2)on1	-1.8	-5.8	0.5	0.8	-0.7	14.1µM*
COc1ccc(C(=O)/C=C/c2cn(CC(O)CN3CCCCCC3)c3ccccc23)cc1OC (centres undefined)	-2.1	-9.0	4.1	15.1	4.5	0.0%
COc1cccc2c1cc1c(=O)n(CC(=O)NCCCc3ccccc3)nc(C)n12	4.7	-0.4	0.3	1.8	-38.8*	.
COc1cccc(CNCc2cc(OC)cc(OC)c2)c1	-7.8	4.3	0.4	10.4	-12.3	.
c1cncc(Nc2c3ccccc3nc3ccccc23)c1	-14.7	-10.7	0.0	2.9	-30.7*	.
Cc1nc2ccccc2n1-c1ccccc1	-5.5	0.0	-0.1	2.4	-25.1	0.8%
Cc1cccc(N(CC(=O)NCCc2ccccc2)S(=O)(=O)c2ccccc2)c1C	0.1	-6.2	-1.1	2.1	-8.1	1.6%
COc1ccc(-c2nc(Cn3c(=O)cc(-c4ccccc4)c4c(C)nn(C)c43)c(C)o2)cc1OC	-4.0	-7.5	-0.6	8.2	1.6	2.9%
COc1cc2cc(CNc3ccccc3)c(=O)n(CC(=O)Nc3ccccc3)c2cc1OC	1.9	-3.2	4.6	37.1*	6.6	0.0%
Fc1cc(F)cc(Nc2nc(NC3CCCC3)nc(C3CO3)n2)c1 (centres undefined)	-6.7	-8.6	3.6	74.5*	-36.9*	.
Cc1ccc(OCC(=O)Nn2c(C)nc3ccccc3c2=O)c(C(C)C)c1	5.2	3.5	-0.7	34.9*	-22.0	-1.8%
O=C(CSc1ccccc1C(=O)O)NC1CCCCCCC1	-2.9	-4.6	0.0	1.3	-9.1	0.1%
CC(NC(=O)C1CCCN(S(=O)(=O)c2cccs2)C1)c1ccccc1 (centres undefined)	-1.4	7.1	-0.3	30.4*	-26.0	0.6%
CCOC(=O)c1cn(Cc2ccc(Br)cc2)nn1	-6.2	36.2*	-0.3	7.0	7.9	14.3%
Cc1ccc(O)c(C=Nc2cc(C)ccc2O)c1	-3.6	3.0	-0.3	4.5	-35.2*	2.9%
COc1cccc(-c2cn3c(n2)sc2cc(C(=O)NC4CCCCCC4)ccc23)c1	-1.4	-2.2	-0.4	1.3	2.9	2.2%
CCCCC(=O)NCCc1c(Cc2ccccc2)[nH]c2ccccc12	.	.	.	.	.	0.0%
Cc1c(Cl)cccc1NC(=O)C(=O)NCCc1csc(-c2cccc(F)c2)n1	0.9	-2.9	1.2	14.4	14.9	1.1%
Cc1cc(Br)ccc1OCCNCc1ccccc1	-7.0	6.4	0.2	12.9	-1.8	0.1%
CCOC(=O)C1=C(c2ccccc2)N=c2s/c(=C\c3ccco3)c(=O)n2C1c1cccs1 (centres undefined)	-3.8	5.6	1.5	1.0	-5.8	15.1%
Cc1ccc(NC(=O)CSc2nnc3[nH]c(=O)cc(-c4ccccc4)n23)cc1Cl	-0.5	0.6	-0.3	2.9	.	1.0%
SMILES	D1 potentiator	TRHR PAM	TRHR agonist	D1 ag	D1 antagonist	Epigenetic derep
Cc1cn2c(=O)cc(COc3ccc(NC(=O)COc4ccccc4)cc3)nc2s1	-4.1	4.7	-1.2	-2.3	-3.0	0.9%
COC(=O)c1ccc(NC(=O)CC2C(=O)N(c3ccc(F)cc3)C(=O)N2Cc2ccc(OC)cc2)cc1 (centres undefined)	-3.6	-4.2	0.8	5.2	-0.6	0.3%
COc1ccc(C)cc1S(=O)(=O)NCCN1CCOCC1	-9.4	39.9*	1.0	5.0	8.2	.
NS(=O)(=O)c1ccc(N2CCCC2=O)c([N+](=O)[O-])c1	-0.4	1.6	0.1	7.8	17.0	-1.1%
CCOCCCNC(=O)Cn1nc(CC)n2c(cc3c(OC)cccc32)c1=O	-4.5	3.9	-0.3	0.8	-30.1*	0.0%
O=C(NCc1ccccn1)c1n[nH]c2ccccc12	-0.2	39.2*	-0.1	2.2	-0.3	-2.5%
O=C(O)Cc1cc(F)c(S(=O)(=O)N2CCN(S(=O)(=O)c3ccc4c(c3)OCCO4)CC2)cc1F	3.0	2.9	-2.5	-0.3	-42.0*	.
CCCCSC1=N/C(=C/c2ccsc2)C(=O)N1c1ccccc1	-12.6	-8.3	1.7	16.2	-44.9*	0.0%
Clc1ccc(/C=N/Nc2ccccn2)cc1	-9.4	9.8	2.0	1.8	-30.7*	3.2%
CS(=O)(=O)Nc1ccc(C(=O)NCc2ccccn2)cc1	-8.9	0.6	0.1	5.6	14.8	0.0%
CN(c1ccc(C(=O)N2CCCCCC2)cc1)S(=O)(=O)c1ccc(Cl)cc1	-8.0	-9.7	-0.7	17.2	-38.5*	.
Cc1ccc(C2(CCNC(C)c3cccs3)CCOC(C(C)C)C2)cc1 (centres undefined)	9.6	3.5	1.7	5.8	13.5	4.4%
O=C(Nc1cccc(F)c1)[C@H](CSCc1ccccc1)N1Cc2ccccc2C1=O	-5.4	-1.2	2.6	9.6	0.4	4.2%
CC1=NOC(=O)/C1=C\c1ccc(-c2cccc(Cl)c2)o1	-3.6	-13.9	2.0	0.6	-51.4*	0.0%
CCOc1cc(C#N)c(NC(=O)Cn2nnc(-c3ccc(C)cc3)n2)cc1OCC	-1.8	-1.9	1.1	3.9	-8.9	17.2%
COc1ccc(Cn2c(SCc3ccc(C(=O)NC(C)C)cc3)nc3cccnc32)cc1	1.7	9.5	-0.1	-1.1	3.8	-1.2%
O=C(O)CCC(=O)NCCc1cccc(Cl)c1	.	-3.0	-0.6	5.7	7.4	1.1%[10.1 µM]
CC1CN(c2ccc([N+](=O)[O-])c(NCCOc3ccccc3)c2)CC(C)N1 (centres undefined)	-9.8	3.3	1.9	16.9	-14.8	.
O=C1OCC2=C1C(c1ccc(F)cc1)CC(=O)N2c1ccc(F)cc1 (centres undefined)	-1.5	-10.6	-1.2	2.5	2.7	0.2%

Bioassay records deposited in PubChem BioAssay by National Center for Advancing Translational Sciences (NCATS).
